For 42 compounds, inhibition results are on record in PubChem BioAssay AID1259417 (TB Discovery Research, Infectious Disease Research Institute, 2018).

The experiment is described as follows: M. tuberculosis growth inhibition, HTS (AID 1259417).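 Note: bacteria grown with compound for 5 days at 37 °C.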 The following applies: stronger effect = higher value, concentration not given here.
Setting [1] is: M. tuberculosis DsRed fluorescence growth inhibition.
[2] abbreviates: M. tuberculosis growth inhibition.

Hit rate of the full screen: of about 1,100 compounds, about 760 (69%) were called active. The rule behind the calls is not given here. The set was probably picked from earlier hits. The list shows a part of the results.

The term inhibition denotes the drop in the measured response relative to a control, in per cent. On to `COc1ccc(CCNC(=S)N2CCN(CC=Cc3ccccc3)CC2)cc1OC`, for which the inhibition is 20.3% (inactive) under setting [1] and 12.5% under setting [2].
`CCOC(=O)c1cc(CC)sc1NC(=O)c1cc2ccccc2oc1=O`: the inhibition under setting [1] is 23.7% (active) and the inhibition under setting [2] came to 60.6%.
Turning to `O=C(Cc1ccc(F)cc1)Nc1ccc(Cl)c(C(F)(F)F)c1`, the inhibition is 50.9% (active) under setting [1] and 31.5% under setting [2].
For `CCC1=NN(C(=O)c2ccncc2)C(O)(c2ccc(Br)cc2)C1` (centres undefined) the same measures were 97.9% (active) and 93.4%.
For `Cc1ccc(-c2csc3ncn(C(C)C(=O)OCc4ccccc4Cl)c(=O)c23)cc1` (centres undefined) the same measures were -5.81% (inactive) and 4.87%.
`COC(=O)COc1ccc(-c2ccc(F)cc2)cc1C=O`: the inhibition is 39.2% (active) under setting [1] and 85.5% under setting [2].
For `CC(C)(C)n1cnc2cc(NC(=O)c3ccc(Cl)cc3)ccc21` the same measures were 19.9% (inactive) and 28.4%.
For `Cc1sc(NC(=O)c2cc3ccccc3oc2=O)c(C(=O)OC(C)C)c1C` the same measures were 6.18% (inactive) and 28.3%.
For `CCOC(=O)COc1cccc(C=C2Oc3cc(OC)ccc3C2=O)c1` the same measures were 31.7% (active) and 54%.
Turning to `CCc1c(C)sc(NC(=O)c2c(F)c(F)c(F)c(F)c2F)c1C(=O)OC(C)C`, the inhibition by setting is: under setting [1], 98.2% (active); under setting [2], 95.8%.
`NC1CCN(c2nc3c(cc2F)c(=O)c(C(=O)O)cn3-c2ccc(F)cc2F)C1` (centres undefined): the inhibition is, setting by setting: under setting [1], 98.3% (active); under setting [2], 98.4%.
For `COc1ccc(-c2nnc(NC(=O)c3ccc(Cl)s3)o2)cc1` the same measures were 75.4% (active) and 80.6%.
For `CCn1c(CNc2ccc(F)cc2)nnc1SCC(=O)OC1CCCCC1` the same measures were 0.628% (inactive) and -6.89%.
For `Cc1cc(C)nc(N=C(N)Nc2cc(Cl)ccc2Oc2ccccc2)n1` the same measures were 97.1% (active) and 99.6%.
Take `Cc1ccc(NC(=O)CC2COc3ccccc3O2)cc1Cl` (centres undefined): the inhibition was 2.96% (inactive) under setting [1] and -10.1% under setting [2].
For `CC1CC(C)CN(C(=O)c2ccc(CNc3c(N4CCCC4)c(=O)c3=O)cc2)C1` (centres undefined) the same measures were 97.5% (active) and 90%.
For `Clc1ccc(OCCCCn2ccnc2)c(Br)c1` the same measures were 98.8% (active) and 99.3%.
For `CCOC(=O)COc1ccc2c(=O)c(-c3ccccc3F)coc2c1C` the same measures were 77.2% (active) and 94.8%.
Turning to `CCOC(=O)C(C)Oc1ccc2c(-c3ccc(OC)cc3)cc(=O)oc2c1` (centres undefined), the inhibition reads like this: under setting [1], 56.3% (active); under setting [2], 89%.
For `c1ccc(CC2CCN(c3nc4ccccc4n4cnnc34)CC2)cc1` the same measures were 57.6% (active) and 39.3%.
For `CC(C)(C)c1cc(Cl)ccc1OCCCCn1ccnc1` the same measures were 99.7% (active) and 99.7%.
For `CCOC(=O)Cc1c(C)nc2c(-c3cccc(Br)c3)c[nH]n2c1=O` the same measures were 98.3% (active) and 97.9%.
Take `Cc1cc(NC(=O)c2ccc([N+](=O)[O-])o2)c(C)cc1I`: the inhibition under setting [1] was 88% (active) and the inhibition under setting [2] was 92%.
For `O=C1c2cccc3cccc(c23)C(=O)N1CCN1CCN(CC(O)COCc2ccc(Cl)cc2)CC1` (centres undefined) the same measures were -12% (inactive) and -24.9%.
For `COc1ccc(C)cc1NC(=O)c1ccc(Cc2ccc(C)cc2)o1` the same measures were 98.3% (active) and 101%.
For `CC1CCc2sc3ncnc(NCCc4ccccc4)c3c2C1` (centres undefined), the inhibition is, setting by setting: under setting [1], 35.8% (active); under setting [2], 35.3%.
For `Cn1nc([N+](=O)[O-])nc1Oc1ccc(C(C)(C)C)cc1` the same measures were 96.8% (active) and 94.8%.
For `CCn1cc(C(=O)O)c(=O)c2cc(F)c(N3CCN(C(=S)Nc4cc(C(F)(F)F)ccc4Cl)CC3)cc21` the same measures were 47.9% (active) and 61.9%.
For `COc1cccc(NC(=O)c2c(NC(=O)c3cccc(C)c3)sc3c2CCC3)c1` the same measures were -1.15% (inactive) and -10.7%.
As to `CSCCC(NC(=O)c1cc([N+](=O)[O-])cc([N+](=O)[O-])c1)c1nc2ccccc2[nH]1` (centres undefined), the inhibition was 51.9% (active) under setting [1] and 71.3% under setting [2].
`COc1ccc(CNC(=O)c2c(C)nc3ccccn23)cc1`: the inhibition is, setting by setting: under setting [1], 99.4% (active); under setting [2], 100%.
Regarding `COc1c(N2CCNC(C)C2)c(F)cc2c(=O)c(C(=O)O)cn(C3CC3)c12` (centres undefined), the inhibition was 99.5% (active) under setting [1] and 101% under setting [2].
On to `Cc1ccccc1Nc1nc(-c2ccccn2)cs1`, for which the inhibition by setting is: under setting [1], 87.2% (active); under setting [2], 92.7%.
For `CCOC(=O)C=CC(=O)Nc1sc2c(c1C(=O)OC)CCC2` the same measures were 10.6% (active) and 29.7%.
For `Cc1ccc(-n2cc(-c3ccccc3)c3c(NCc4cccnc4)ncnc32)cc1` the same measures were 19.7% (inactive) and -7.61%.
For `O=C(c1ccc(Cl)cc1)C1CCCN(Cc2cnn(-c3ccccc3)c2)C1` (centres undefined) the same measures were 1.81% (inactive) and -16.6%.
On to `O=C(Nc1ccc(C(F)(F)F)cc1)Nc1cccc(Cl)c1`, for which the inhibition was 99.7% (active) under setting [1] and 100% under setting [2].
For `Cc1ccc(-n2c(=O)oc3ccc(Cl)cc3c2=O)cc1Cl` the same measures were 100% (active) and 101%.
For `CCOC(=O)c1c(C)n(C)c2ccc(OC(C)C(=O)OC)cc12` (centres undefined) the same measures were 3.6% (inactive) and 19.3%.
For `COc1cccc(-c2csc(N3CCN(C(=O)NC45CC6CC(CC(C6)C4)C5)CC3)n2)c1`, the inhibition by setting is: under setting [1], 3.33% (inactive); under setting [2], -30.6%.
Consider `CCOC(=O)c1c(NC(=O)c2c(F)c(F)c(F)c(F)c2F)sc(C(N)=O)c1C`, for which the inhibition reads like this: under setting [1], 98.6% (active); under setting [2], 99.4%.
For `Cc1[nH]c2ccccc2c1SCCNC(=O)c1cc2ccccc2oc1=O` the same measures were 5.93% (inactive) and 16.9%.
